Data as given in ChEMBL document CHEMBL3988442, “University of Dundee, Small-Polar-MMV Screening Library” (2021).
For some of these results: Entries with a potency or affinity are not part of this list.

Assays:
Design in all cases: scale not given: direction of the effect not stated beside the values
[1] = biological target: Protein translocase subunit SecA (Escherichia coli (strain K12)) (UniProt P10408); test: Assay to Identify E. coli SecA ATPase Inhibitors; format: functional; conditions: 30 µM
[2] = biological target: T1, Ubiquitin-activating enzyme e1, putative (Leishmania donovani (strain BPK282A1)) (UniProt E9BSI1); test: Leishmania donovani Ubiquitin Activating Enzyme (LdE1); format: functional; conditions: 30 µM
T1 sequence (whole entry): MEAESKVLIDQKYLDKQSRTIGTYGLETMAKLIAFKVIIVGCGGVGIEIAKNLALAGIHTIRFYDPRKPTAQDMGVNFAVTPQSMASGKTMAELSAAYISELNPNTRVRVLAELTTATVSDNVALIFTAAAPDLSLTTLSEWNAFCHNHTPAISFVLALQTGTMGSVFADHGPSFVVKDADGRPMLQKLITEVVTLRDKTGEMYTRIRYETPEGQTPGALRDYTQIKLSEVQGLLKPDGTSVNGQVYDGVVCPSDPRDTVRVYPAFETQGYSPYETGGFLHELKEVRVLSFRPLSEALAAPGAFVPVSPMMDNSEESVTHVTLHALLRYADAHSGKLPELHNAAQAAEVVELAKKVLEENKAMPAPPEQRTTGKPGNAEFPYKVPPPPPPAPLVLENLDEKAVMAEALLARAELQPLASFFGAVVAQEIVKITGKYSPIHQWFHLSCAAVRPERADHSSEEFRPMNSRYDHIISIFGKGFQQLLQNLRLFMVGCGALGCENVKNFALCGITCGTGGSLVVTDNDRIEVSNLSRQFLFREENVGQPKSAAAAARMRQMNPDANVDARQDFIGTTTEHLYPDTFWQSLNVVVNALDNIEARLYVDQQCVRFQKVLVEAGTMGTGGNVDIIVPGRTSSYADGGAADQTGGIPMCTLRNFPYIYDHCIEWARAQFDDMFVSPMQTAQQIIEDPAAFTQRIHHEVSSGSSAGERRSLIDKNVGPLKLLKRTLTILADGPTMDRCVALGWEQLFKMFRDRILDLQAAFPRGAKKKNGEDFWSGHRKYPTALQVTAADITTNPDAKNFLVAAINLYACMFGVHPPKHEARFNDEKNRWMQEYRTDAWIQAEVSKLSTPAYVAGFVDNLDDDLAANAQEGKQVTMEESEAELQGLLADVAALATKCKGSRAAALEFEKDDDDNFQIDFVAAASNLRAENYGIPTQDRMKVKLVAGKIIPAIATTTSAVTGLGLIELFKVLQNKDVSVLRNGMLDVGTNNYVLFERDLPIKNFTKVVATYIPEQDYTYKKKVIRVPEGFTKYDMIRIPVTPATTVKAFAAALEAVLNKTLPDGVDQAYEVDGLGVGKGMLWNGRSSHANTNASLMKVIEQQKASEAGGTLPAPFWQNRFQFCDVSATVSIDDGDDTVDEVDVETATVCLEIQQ

[3] = biological target: Sialic acid-binding Ig-like lectin 9 (Homo sapiens) (UniProt Q9Y336); test: Hs-Siglec9 ALPHAscreen SOP 20170721; conditions: 10 µM
[4] = test system: Trypanosoma cruzi; test: Trypanosoma cruzi phosphomannomutase and mannose-1-phosphate guanylyltransferase assay; format: functional; conditions: 10 µM
[5] = biological target: T2, Arginase-2, mitochondrial (Homo sapiens) (UniProt P78540); test: in vitro enzyme assay to detect the production of urea directly proportional to the activity of Arginase II; format: functional; conditions: 33.3 µM; also: in the data most compounds retested in dose-response had high values
T2 sequence (whole entry): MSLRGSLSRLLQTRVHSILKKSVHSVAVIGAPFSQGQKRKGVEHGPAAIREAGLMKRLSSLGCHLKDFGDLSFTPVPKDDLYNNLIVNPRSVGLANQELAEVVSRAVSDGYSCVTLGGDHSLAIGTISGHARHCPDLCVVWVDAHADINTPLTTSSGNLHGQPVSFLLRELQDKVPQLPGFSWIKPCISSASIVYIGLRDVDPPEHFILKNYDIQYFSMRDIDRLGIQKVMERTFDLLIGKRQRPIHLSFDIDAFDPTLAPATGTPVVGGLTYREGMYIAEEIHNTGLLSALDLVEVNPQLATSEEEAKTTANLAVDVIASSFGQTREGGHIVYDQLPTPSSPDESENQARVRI

[6] = biological target: T3, Proteasome subunit beta (Trypanosoma cruzi) (UniProt O96673); test: Trypanosoma cruzi proteasome chymotrypsin-like activity (TcProtChymo) assay.; also: in the data most compounds retested in dose-response had high values; format: functional; conditions: 9.37 µM
T3 sequence (whole entry): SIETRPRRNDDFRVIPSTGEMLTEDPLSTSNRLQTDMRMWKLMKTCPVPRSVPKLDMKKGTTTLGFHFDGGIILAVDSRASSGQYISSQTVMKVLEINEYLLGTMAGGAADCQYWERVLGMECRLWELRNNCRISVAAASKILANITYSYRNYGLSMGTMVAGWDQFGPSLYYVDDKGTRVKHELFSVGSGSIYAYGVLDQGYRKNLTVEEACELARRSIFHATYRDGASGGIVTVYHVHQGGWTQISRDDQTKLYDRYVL

[7] = species: Homo sapiens; test: To identify inhibition of the IFN signalling (Jak-Stat) pathway via expression of an eGFP reporter gene under the control of an IFN-stimulated response element (ISRE) containing MxA promoter.; format: functional; conditions: 30 µM
[8] = biological target: T4, Tyrosyl-tRNA synthetase, putative (Trypanosoma cruzi (strain CL Brener)) (UniProt Q4DSP6); test: Trypanosoma cruzi tyrosyl tRNA synthetase (TcYRS) _High Tyrosine SOP; format: functional; conditions: 30 µM; also: in the data most compounds retested in dose-response had high values
T4 sequence (whole entry): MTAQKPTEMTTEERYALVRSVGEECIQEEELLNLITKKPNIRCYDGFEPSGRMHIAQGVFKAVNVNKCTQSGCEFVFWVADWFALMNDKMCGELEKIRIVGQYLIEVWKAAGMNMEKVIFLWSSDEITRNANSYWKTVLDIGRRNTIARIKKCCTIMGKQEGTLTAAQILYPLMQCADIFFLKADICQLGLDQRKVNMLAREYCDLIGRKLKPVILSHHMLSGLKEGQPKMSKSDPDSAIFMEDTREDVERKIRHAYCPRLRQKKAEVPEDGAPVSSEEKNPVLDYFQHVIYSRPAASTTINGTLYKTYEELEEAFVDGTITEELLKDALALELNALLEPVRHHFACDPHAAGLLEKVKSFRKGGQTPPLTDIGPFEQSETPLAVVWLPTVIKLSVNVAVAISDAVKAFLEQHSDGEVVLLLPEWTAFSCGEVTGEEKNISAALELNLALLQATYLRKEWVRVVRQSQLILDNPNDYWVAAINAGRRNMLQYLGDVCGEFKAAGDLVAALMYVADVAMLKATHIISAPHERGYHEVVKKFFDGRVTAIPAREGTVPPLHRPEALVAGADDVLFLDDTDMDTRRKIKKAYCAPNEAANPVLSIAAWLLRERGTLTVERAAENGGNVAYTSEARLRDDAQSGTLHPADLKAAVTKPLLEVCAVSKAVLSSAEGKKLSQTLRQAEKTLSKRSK

[9] = biological target: T4, Tyrosyl-tRNA synthetase, putative (Trypanosoma cruzi (strain CL Brener)); test: Trypanosoma cruzi tyrosyl tRNA synthetase (TcYRS) SOP; format: functional; conditions: 30 µM
[10] = biological target: Chromo domain-containing protein 1 (Saccharomyces cerevisiae (strain ATCC 204508 / S288c) (Baker's yeast)) (UniProt P32657); test: ScCHD-1 Enzyme Inhibition Assay; format: functional; conditions: 30 µM; also: in the data most compounds retested in dose-response had high values
Sequence of Chromo domain-containing protein 1 (Saccharomyces cerevisiae (strain ATCC 204508 / S288c) (Baker's yeast)) (P32657 whole entry, the tested form may be a part): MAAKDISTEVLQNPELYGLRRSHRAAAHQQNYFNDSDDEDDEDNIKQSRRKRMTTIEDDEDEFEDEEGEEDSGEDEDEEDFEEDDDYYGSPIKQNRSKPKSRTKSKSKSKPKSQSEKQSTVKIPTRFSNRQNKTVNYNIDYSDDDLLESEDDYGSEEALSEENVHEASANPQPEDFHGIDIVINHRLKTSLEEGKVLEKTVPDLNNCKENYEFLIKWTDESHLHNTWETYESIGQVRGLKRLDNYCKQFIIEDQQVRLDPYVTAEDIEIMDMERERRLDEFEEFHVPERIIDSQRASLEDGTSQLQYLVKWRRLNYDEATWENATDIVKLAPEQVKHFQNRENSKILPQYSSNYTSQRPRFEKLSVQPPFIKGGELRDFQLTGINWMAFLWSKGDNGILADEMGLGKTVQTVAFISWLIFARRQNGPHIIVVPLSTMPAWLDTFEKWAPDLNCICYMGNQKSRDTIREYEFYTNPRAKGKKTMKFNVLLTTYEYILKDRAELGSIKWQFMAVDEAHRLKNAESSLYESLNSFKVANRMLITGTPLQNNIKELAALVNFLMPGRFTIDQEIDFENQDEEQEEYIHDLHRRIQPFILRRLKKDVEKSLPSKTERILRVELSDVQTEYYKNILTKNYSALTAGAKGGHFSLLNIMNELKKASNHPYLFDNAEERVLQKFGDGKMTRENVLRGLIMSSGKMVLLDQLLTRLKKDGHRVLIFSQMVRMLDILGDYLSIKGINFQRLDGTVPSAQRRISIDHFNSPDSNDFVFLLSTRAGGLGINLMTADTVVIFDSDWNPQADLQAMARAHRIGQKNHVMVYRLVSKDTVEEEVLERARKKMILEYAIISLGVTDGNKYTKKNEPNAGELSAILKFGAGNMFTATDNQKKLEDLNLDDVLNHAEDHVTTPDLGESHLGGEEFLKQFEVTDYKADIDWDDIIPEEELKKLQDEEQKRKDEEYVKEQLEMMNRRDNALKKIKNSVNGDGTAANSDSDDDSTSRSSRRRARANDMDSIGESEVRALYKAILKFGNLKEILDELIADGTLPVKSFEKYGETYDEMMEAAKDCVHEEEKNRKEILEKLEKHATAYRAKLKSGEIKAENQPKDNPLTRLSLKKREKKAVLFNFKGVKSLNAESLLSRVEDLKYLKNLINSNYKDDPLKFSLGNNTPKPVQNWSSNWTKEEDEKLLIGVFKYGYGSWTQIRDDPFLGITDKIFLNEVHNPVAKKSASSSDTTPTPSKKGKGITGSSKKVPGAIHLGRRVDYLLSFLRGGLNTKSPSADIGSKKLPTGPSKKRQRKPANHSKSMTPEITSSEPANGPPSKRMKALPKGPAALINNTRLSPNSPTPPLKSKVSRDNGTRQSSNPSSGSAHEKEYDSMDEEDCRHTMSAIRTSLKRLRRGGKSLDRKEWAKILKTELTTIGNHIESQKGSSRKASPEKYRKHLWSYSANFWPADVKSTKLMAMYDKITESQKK

Sequence of Sialic acid-binding Ig-like lectin 9 (Homo sapiens) (Q9Y336 whole entry): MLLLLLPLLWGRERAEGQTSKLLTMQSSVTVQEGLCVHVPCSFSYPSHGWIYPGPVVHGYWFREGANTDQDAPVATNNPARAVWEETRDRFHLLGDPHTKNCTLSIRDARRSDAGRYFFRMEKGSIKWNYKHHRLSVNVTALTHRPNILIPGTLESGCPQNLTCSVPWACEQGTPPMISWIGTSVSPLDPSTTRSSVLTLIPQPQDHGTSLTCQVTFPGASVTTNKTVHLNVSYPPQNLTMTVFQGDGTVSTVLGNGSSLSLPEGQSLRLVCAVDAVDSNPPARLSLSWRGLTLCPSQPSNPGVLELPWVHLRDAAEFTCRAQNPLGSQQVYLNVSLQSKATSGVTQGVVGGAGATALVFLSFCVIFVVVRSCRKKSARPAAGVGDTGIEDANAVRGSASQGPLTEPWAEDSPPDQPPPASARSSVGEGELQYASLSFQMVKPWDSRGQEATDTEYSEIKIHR
Sequence of Protein translocase subunit SecA (Escherichia coli (strain K12)) (P10408 whole entry): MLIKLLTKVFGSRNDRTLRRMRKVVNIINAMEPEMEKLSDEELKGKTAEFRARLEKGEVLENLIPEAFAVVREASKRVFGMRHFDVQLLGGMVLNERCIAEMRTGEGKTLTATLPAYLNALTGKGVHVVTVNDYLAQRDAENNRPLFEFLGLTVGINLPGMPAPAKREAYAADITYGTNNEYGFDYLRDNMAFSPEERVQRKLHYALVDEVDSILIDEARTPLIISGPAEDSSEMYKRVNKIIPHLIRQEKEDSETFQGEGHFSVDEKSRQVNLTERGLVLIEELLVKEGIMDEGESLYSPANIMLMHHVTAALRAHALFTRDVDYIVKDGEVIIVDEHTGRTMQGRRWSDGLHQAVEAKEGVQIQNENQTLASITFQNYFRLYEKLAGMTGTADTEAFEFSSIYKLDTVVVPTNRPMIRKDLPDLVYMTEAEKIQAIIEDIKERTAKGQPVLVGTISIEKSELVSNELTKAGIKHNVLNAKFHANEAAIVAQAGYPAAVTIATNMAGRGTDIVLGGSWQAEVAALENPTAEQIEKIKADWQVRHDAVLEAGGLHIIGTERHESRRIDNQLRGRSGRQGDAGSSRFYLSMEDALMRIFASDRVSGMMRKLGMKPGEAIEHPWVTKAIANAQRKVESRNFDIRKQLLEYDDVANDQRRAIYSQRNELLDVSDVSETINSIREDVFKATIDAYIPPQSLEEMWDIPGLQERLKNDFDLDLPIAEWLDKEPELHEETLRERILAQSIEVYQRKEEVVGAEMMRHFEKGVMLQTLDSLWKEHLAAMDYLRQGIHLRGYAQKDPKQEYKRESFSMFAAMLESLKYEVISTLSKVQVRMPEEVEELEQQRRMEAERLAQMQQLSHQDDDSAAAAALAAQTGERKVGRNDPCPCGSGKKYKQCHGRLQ

Row | SMILES | Percent Effect [1] | Percent Effect [2] | Percent Effect [3] | Percent Effect [4] | Percent Effect [5] | Percent Effect [6] | Percent Effect [7] | Percent Effect [8] | Percent Effect [9] | Percent Effect [10]
1 | Cc1noc(C(C)C)c1C(=O)NCCN1CCCCCC1=O | 0.794% | 20.8% | 3.57% | 1.68% | 1.02% | 14.9% | -6.97% | 6.86% | 16.5% | -7.87%
2 | CS(=O)(=O)N1CCC[C@]2(C[C@@H](Oc3ncccc3F)CO2)C1 | -5.48% | 11.7% | -6.01% | -0.682% | 4.05% | 10.3% | -0.297% | 12.1% | 12.8% | 1.06%
3 | COC(=O)c1cccn1C1CCN(Cc2ccccc2)CC1 | 0.208% | 7.79% | 10% | 2.05% | -10.9% | 6.49% | 16.2% | 3.92% | 11.8% | -3.52%
4 | Nc1nc2nc(C3CCCN(C(=O)c4cscn4)C3)ccc2s1 (stereo not given) | 0.0997% | 22.7% | -9.01% | 3.55% | -9.29% | 19.1% | 25.7% | 0% | 7.5% | -22.1%
5 | CC(C)NC(=O)C1CN(C(=O)N2CCCC2)CC12CCOCC2 (stereo not given) | -1.18% | -3.9% | -4.49% | -1.27% | -4.45% | -6.62% | 5.24% | 2.63% | 2.56% | 2.05%
6 | NC[C@H]1CC[C@H](C(NC(=O)c2ccccc2)c2ccccn2)CC1 (stereo not given in full) | -0.915% | 12% | -7.17% | 4.54% | -2.21% | 13.3% | -1.97% | 10.6% | 25% | -27.6%
7 | CCC(=O)N1CCCC1c1nccnc1Nc1nc(C)cc(C)n1 (stereo not given) | -0.0687% | 14.7% | 0.282% | 0.789% | 2.21% | 15.8% | 6.52% | 2.12% | 7.5% | -21.6%
8 | CCOc1ncccc1C(=O)N1CCCC(c2nccn2CCOC)C1 (stereo not given) | -8.34% | 5.41% | 1.4% | -1.26% | -3.85% | 12.2% | 9.33% | 3.72% | 12.2% | 2.21%
9 | Cn1nc2c(cc1=O)CN(Cc1nnc(-c3ccco3)o1)CC2 | -3.79% | 17.9% | -11.1% | 4.6% | 1.23% | 13.2% | 7.66% | 4.31% | 22.9% | 17.4%
10 | Cc1cccnc1CNCC1(O)CCCN(Cc2ccc(F)cc2)C1=O (stereo not given) | -5.67% | 8.11% | 19.1% | 9.41% | 29.7% | -0.514% | 5.17% | 15.4% | 29.3% | -3.8%
11 | CC(C)C(NC(=O)N1CCN(c2ccc(Cl)cc2)CC1)C(=O)NC1CC1 (stereo not given) | -5.57% | 5.41% | 7.5% | 2.23% | -3.15% | 16.4% | 21.7% | 4.79% | 19.5% | -1.96%
12 | CCc1nc(C2CCCN2C(=O)c2c[nH]c(C)n2)no1 (stereo not given) | -9.57% | 10.7% | 18.3% | 3.41% | -2.66% | 12.1% | -2.6% | 7.89% | 12.8% | -9.37%
13 | O=C(C1CCCC1)N1CCC2(CC1)COCCN2CC1CC1 | -2.73% | 16.9% | -2.04% | -1.31% | 5.02% | 10% | 9.54% | 11.6% | 15% | -9.88%
14 | Cc1nc(C)n(CC2CCCN2Cc2nc3ccccc3nc2C)n1 (stereo not given) | -4.08% | 0% | 4.74% | -0.402% | 1.33% | 15.5% | 2.68% | 5.79% | 7.69% | -11.7%
15 | COC(=O)NCc1cc2n(n1)CCCN(C(C)=O)C2 | -9.99% | 5.41% | -0.0271% | -3.98% | -2.45% | 7.19% | -0.185% | 4.79% | 12.2% | -3.29%
16 | O=C(N1CCC(Nc2cccnn2)CC1)C1(c2ccc(F)cc2)CC1 | -2.8% | 7.79% | 9.36% | -1.68% | -2.25% | 1.4% | 10.5% | 4.9% | 9.41% | -1.2%
17 | Cc1cnn(CC2CN(CC(=O)N(C)Cc3cccs3)CCO2)c1 (stereo not given) | -1.07% | 5.33% | -0.649% | -5.82% | 9.31% | 13.8% | 11.2% | 2.63% | 2.56% | -11.2%
18 | CC(=O)N1CCC(c2cc(C(F)(F)F)n3ccnc3n2)CC1 | -2.29% | 9.33% | -6.3% | 0.789% | 0.443% | 16.1% | 6.98% | 7.41% | -25% | -32.2%
19 | NC(=O)N1CCC2(CC1)CN(Cc1cccnc1)C(=O)CO2 | -0.758% | 11.7% | 1.96% | -0.188% | 1.37% | 8.5% | -22.1% | 10.6% | 15% | -1.18%
20 | Cn1cc(CN2CCCC3(CCCN3S(C)(=O)=O)C2)cn1 (stereo not given) | -3.74% | 9.09% | -4.49% | -4.77% | 2.02% | 12.3% | -3.8% | 5.79% | 10.3% | 1.97%
21 | COC(=O)N1C[C@H]2CC[C@@H]1CN(Cc1cscn1)C2 | -8.16% | 0% | 5.89% | 7.66% | -1.05% | 9.93% | 28.6% | 5.85% | 14.6% | -2.59%
22 | O=C1CC2(CCN(S(=O)(=O)c3cccs3)C2)CN1c1ccccc1 (stereo not given) | -4.36% | 9.09% | 0.409% | -2.81% | 3.65% | 2.83% | 8.75% | -1.93% | -2.5% | -2.17%
